From PubChem BioAssay (NCI)
This is part of a sample that, as a whole, favours compounds with a hit. Of some 83,000 tested, about 20% had one in any assay.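 A percent growth of 40 corresponds to 60% growth inhibition; 0 means no net growth; -100 means all cells died. Active threshold: below 10.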 Values without a mark were called inactive. Calls of active or inactive are those of the source.

Key:
Experiment in all cases: NCI-60 one-dose screen, 48 h (100 = growth as untreated, 0 = no growth, -100 = all killed)
DU-145 prostate = conditions: 10 µM unless noted
K-562 leukemia = conditions: 10 µM unless noted
MALME-3M melanoma = conditions: 10 µM unless noted
MDA-MB-231 breast = conditions: 10 µM unless noted
RXF 393 renal = conditions: 10 µM unless noted
SF-268 CNS = conditions: 10 µM unless noted
SF-295 CNS = conditions: 10 µM unless noted
SF-539 CNS = conditions: 10 µM unless noted
UACC-257 melanoma = conditions: 10 µM unless noted
M14 melanoma = conditions: 10 µM unless noted
HCT-15 colon = conditions: 10 µM unless noted
HT29 colon = conditions: 10 µM unless noted
SNB-75 CNS = conditions: 10 µM unless noted
SNB-19 CNS = conditions: 10 µM unless noted
U251 CNS = conditions: 10 µM unless noted
PC-3 prostate = conditions: 10 µM unless noted
SK-MEL-5 melanoma = conditions: 10 µM unless noted
LOX IMVI melanoma = conditions: 10 µM
SK-MEL-28 melanoma = conditions: 10 µM unless noted
UACC-62 melanoma = conditions: 10 µM unless noted

Row | Compound | growth (DU-145 prostate) | growth (K-562 leukemia) | growth (MALME-3M melanoma) | growth (MDA-MB-231 breast) | growth (RXF 393 renal) | growth (SF-268 CNS) | growth (SF-295 CNS) | growth (SF-539 CNS) | growth (UACC-257 melanoma) | growth (M14 melanoma) | growth (HCT-15 colon) | growth (HT29 colon) | growth (SNB-75 CNS) | growth (SNB-19 CNS) | growth (U251 CNS) | growth (PC-3 prostate) | growth (SK-MEL-5 melanoma) | growth (LOX IMVI melanoma) | growth (SK-MEL-28 melanoma) | growth (UACC-62 melanoma)
1 | C=CCS(C)(=O)=O | 108% | 103% | 121% | 97.9% | 98% | 103% | 93.8% | 96.3% | 89.5% | 95.8% | 102% | 97.1% | 94.1% | 101% | 90.4% | 101% | 104% | 103% | 106% | –
2 | CCCc1cccc(CCC)c1NC(=O)Nc1cc(Cl)cc(Cl)c1 | 107% | 100% | 87.5% | 90.2% | 116% | 94.9% | 109% | 92.4% | 86% | 101% | 113% | 107% | 108% | 99.5% | 101% | 101% | 94.3% | – | 103% | 90%
3 | Cc1ccc(S(=O)(=O)Oc2ccc3sc4c(CO)ccc(NCCN(C)C)c4c(=O)c3c2)cc1 | -97.6% [100 µM] (active) | -61.4% [100 µM] (active) | -89.5% [100 µM] (active) | -90.7% [100 µM] (active) | -57.5% [100 µM] (active) | -61.3% [100 µM] (active) | -78.7% [100 µM] (active) | -93.1% [100 µM] (active) | -82% [100 µM] (active) | -96.5% [100 µM] (active) | -93.8% [100 µM] (active) | -84.3% [100 µM] (active) | -92.1% [100 µM] (active) | -83.7% [100 µM] (active) | -74.7% [100 µM] (active) | -86.8% [100 µM] (active) | -94.3% [100 µM] (active) | – | -85.1% [100 µM] (active) | -95.5% [100 µM] (active)
4 | COc1cccc(C(=O)O)c1OC | 111% | 107% | 103% | 99.2% | 115% | 105% | 87.5% | 96.4% | 97.6% | 103% | 101% | 96.8% | 90.8% | 106% | 98.2% | 96.3% | 104% | 99% | 102% | –
5 | CS(=O)CC(=N\O)/C(CS(C)=O)=N\O (centres undefined) | 102% | 106% | 97.5% | 101% | 114% | 98.5% | 101% | 101% | 96.3% | 96.3% | 99% | 99.9% | 96.5% | 101% | 96.5% | 104% | 103% | – | 107% | 93.8%
6 | Cc1onc(-c2c(F)cccc2Cl)c1-c1ncc(-c2ccc(Br)cc2)o1 | 50% | 24% | 45.2% | 52.3% | 58.7% | 43.1% | 36.4% | 39.6% | 23.7% | 54.3% | 17.7% | 24.9% | 65.8% | 42.9% | 39.6% | 41% | 10.8% | – | 50.3% | 34%
7 | O=C(O)CSCC(=O)Nc1cc(C(F)(F)F)ccc1Cl | 128% | 102% | 105% | 112% | 128% | 94.5% | 103% | 101% | 103% | 103% | 103% | 104% | 125% | 106% | 106% | 102% | 102% | – | 114% | 99.6%
8 | CC(=O)Oc1c(Cl)cccc1-c1ccccc1 | 104% | 101% | 111% | 98.4% | 110% | 95.1% | 103% | 104% | 87.6% | 108% | 108% | 98.1% | 103% | 98.9% | 90% | 89.5% | 101% | 103% | 112% | –
9 | O=C(O)c1ccccc1Cc1ccc2c(c1)CCCC2 | 118% | 106% | 108% | 95% | 105% | 99.5% | 116% | 110% | 100% | 110% | 104% | 107% | 87.2% | 102% | 111% | 103% | – | 109% | 108% | 96.4%
10 | C=C(C)COc1ccc(C(C)(C)C)cc1 | 107% | 106% | 116% | 102% | 99.5% | 99.8% | 101% | 102% | 82.6% | 102% | 108% | 99.2% | 94% | 103% | 88.5% | 96.9% | 104% | 101% | 108% | –
11 | CN(CCCN(C)CCC1CCCCC1)CCC1CCCCC1 | 83.8% | -57.5% (active) | -74.7% (active) | -3% (active) | -4.36% (active) | 84.2% | 27.1% | -57.7% (active) | -66.3% (active) | -100% (active) | 8.41% (active) | 3.68% (active) | -0.933% (active) | 77.3% | 11.1% | 43.2% | -100% (active) | -4.45% (active) | -84.9% (active) | –
12 | OCCc1ccc(Cl)cc1 | 109% | 99.9% | 99.5% | 96.9% | 112% | 99.9% | 94.9% | 93.9% | 86.6% | 99.2% | 102% | 99.9% | 86.5% | 96.5% | 92.3% | 95.5% | 103% | 100% | 108% | –
13 | Nc1ccn(C2CC(N)C(CO)O2)c(=O)n1 (centres undefined) | 51.2% | 83.9% | 79.2% | 94.4% | 128% | 102% | 82.4% | 76.3% | 96% | 66.2% | 71.4% | 81.3% | 77.6% | 68.2% | 80.9% | 74.8% | 83.6% | 75.4% | 118% | –
14 | N#Cc1ccc(OC(=O)Nc2cc(Cl)cc(Cl)c2)cc1 | 18.9% [100 µM] | 6.66% [100 µM] (active) | -32.5% [100 µM] (active) | -52.8% [100 µM] (active) | 10.3% [100 µM] | 12.5% [100 µM] | -23.1% [100 µM] (active) | -4.48% [100 µM] (active) | -20.1% [100 µM] (active) | -25.3% [100 µM] (active) | 3.2% [100 µM] (active) | 2.78% [100 µM] (active) | -9.78% [100 µM] (active) | 15.4% [100 µM] | 4.68% [100 µM] (active) | -9.43% [100 µM] (active) | -94.3% [100 µM] (active) | – | 5.58% [100 µM] (active) | -33.1% [100 µM] (active)
15 | COc1ccc(C)cc1NC(=O)SC(C)C | 103% [100 µM] | 92.5% [100 µM] | 98.8% [100 µM] | 92.1% [100 µM] | 102% [100 µM] | 97.3% [100 µM] | 105% [100 µM] | 97.6% [100 µM] | 98.8% [100 µM] | 110% [100 µM] | 102% [100 µM] | 104% [100 µM] | 82.4% [100 µM] | 99% [100 µM] | 104% [100 µM] | 96.7% [100 µM] | 96.3% [100 µM] | – | 102% [100 µM] | 87.5% [100 µM]
16 | C/C=C/C1OCC(CC)C(CCC)O1 (centres undefined) | 115% | 89.3% | 114% | 100% | 124% | 101% | 113% | 99.1% | 93.5% | 104% | 111% | 105% | 90.2% | 99.7% | 104% | 98.9% | – | 113% | 112% | 101%
